Source: ChEMBL document CHEMBL3988442, “University of Dundee, Small-Polar-MMV Screening Library” (2021)
In all, about 69,000 compounds went through this assay and about 420 (0.61%) showed an effect of 50% or more. Shown is part of a subset that was picked to be rich in strong results.

Biological target: T1, Histidine--tRNA ligase (Leishmania infantum) (UniProt A4I591)
T1 sequence (whole entry): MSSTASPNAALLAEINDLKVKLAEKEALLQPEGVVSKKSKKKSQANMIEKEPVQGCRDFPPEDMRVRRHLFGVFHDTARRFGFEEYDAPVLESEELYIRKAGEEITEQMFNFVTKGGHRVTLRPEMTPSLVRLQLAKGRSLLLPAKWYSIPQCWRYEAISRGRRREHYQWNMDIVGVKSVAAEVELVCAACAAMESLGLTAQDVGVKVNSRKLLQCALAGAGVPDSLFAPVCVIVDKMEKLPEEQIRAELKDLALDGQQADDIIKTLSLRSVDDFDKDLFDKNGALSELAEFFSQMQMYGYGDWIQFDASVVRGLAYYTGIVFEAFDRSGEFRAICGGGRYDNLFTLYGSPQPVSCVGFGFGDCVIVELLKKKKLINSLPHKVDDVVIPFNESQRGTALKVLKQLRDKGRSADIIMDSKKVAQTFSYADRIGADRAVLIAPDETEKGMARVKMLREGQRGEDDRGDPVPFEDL
Assay: Leishmania infantum Histidine tRNA synthetase (LdHisRS)
Assay type: functional
Parameters: scale not given: in the data most compounds retested in dose-response had high values
Conditions: 30 µM

Row | SMILES | Percent Effect [%]
1 | Cc1cc(NC(=O)CN2CCc3nn(C)c(=O)cc3C2)on1 | 56.7
2 | Cn1cccc(NC(=O)NCCc2cccc(O)c2)c1=O | 55
3 | Cc1nnc(NCC(c2ccco2)N2CCCCC2)c(C#N)c1C (stereo unspecified) | 32.9
4 | CC(=O)N1[C@H](CN(C)C)C[C@@H]2CN(c3ncc(F)cn3)CC[C@@H]21 | 14.5
5 | c1csc(N2[C@H](Cn3cncn3)C[C@@H]3CNCC[C@@H]32)n1 | -6.84
6 | Cc1nc(-c2cc(Cl)c3c(c2)CC(CN)O3)c[nH]1 (stereo unspecified) | 40.5
7 | CCN1C[C@H]2CCN(C(=O)Cc3cccc(OC)c3)CC[C@H]2S1(=O)=O | 19.2
8 | CCn1nnc2c1C(COCC(=O)N(C)C)CN(Cc1ccco1)C2 (stereo unspecified) | 50.9
9 | Cc1oncc1C(=O)N1CC[C@H]2[C@@H]1CCC(=O)N2CC1CC1 | 0
10 | CS(=O)(=O)N1CCCC(Cc2ccnc3ccncc23)CC1 (stereo unspecified) | 80.2
11 | CCC1CN(CCC(=O)N(C)C)CCN1CCOC (stereo unspecified) | 50
12 | Cc1n[nH]c(C)c1-c1cc(-c2cc[nH]c2)nc(N)c1C#N | 31.9
13 | O=C(c1cnccn1)N1C[C@@H]2CC[C@H](C1)N(C(=O)Cc1ccsc1)C2 | 12.3
14 | COc1ccsc1C(=O)NCCNc1ccccc1 | 11.7
15 | Cc1nc([C@H]2C[C@H]3CN(C(=O)c4cc(C)c(C)s4)CC[C@@H]3O2)no1 | 20.6
16 | COc1ccc(C2CCCN2c2nnc(C)s2)c(OC)c1 (stereo unspecified) | 6.25
17 | O=C(c1ccnnc1)N1CCO[C@H]2[C@@H](OCc3cccnc3)CC[C@@H]21 | 25.7
18 | CC(=O)N1CCN2C[C@H](CO)[C@@H](c3ccccc3)[C@H]2C1 | 2.04
19 | COc1ccc(CN2C[C@@H]3COC[C@]3(CN(C)C)C2)cc1 | 17.6
20 | Cc1cc(CN2CCCC2)cc(Oc2ccc3c(c2)CC(CN)O3)c1 (stereo unspecified) | 12.5
21 | CCn1nc2c(cc1=O)CN(c1ncnc3ccsc13)CC2 | 58.6
22 | N#CCCSc1sc2c(O)cc(O)nc2c1C#N | 74.2
23 | O=C1[C@H]2CN(S(=O)(=O)C3CC3)C[C@H]2CN1Cc1cccnc1 | 2.74

Row | SMILES | Percent Effect [%]
24 | Cn1cccc1C(=O)N1C[C@@H]2CCCO[C@@H]2[C@H](N2CCOCC2)C1 | 17.5
25 | O=C(c1ccccn1)N1C[C@H]2CCC[C@@]2(COCC2CCOCC2)C1 | 10.1
26 | O=C(CN1C[C@H]2C[C@H](OCc3ccccc3)C[C@H]2C1)N1CCOCC1 | 15.7
27 | Cc1nc([C@@H]2C[C@@H]3CCN(C(=O)Cc4cccc(F)c4)C[C@H]3O2)no1 | 9.09
28 | Cc1csc(CN2C[C@@H]3COC[C@]3(C(=O)NCc3ccco3)C2)n1 | 7
29 | CN(C)S(=O)(=O)N1CC[C@]2(O)CCN(c3cc(C#N)ccn3)C[C@@H]2C1 | 15.7
30 | Cc1ccncc1C(=O)N1C[C@H]2CN(CC3CCC3)C[C@@]2(C(=O)O)C1 | -1.64
31 | O=C(Nc1cccnc1)C1Cc2nc(-c3ccsc3)sc2N1CC1CC1 (stereo unspecified) | 62.5
32 | c1cncc(COCC2C[C@@H]3OCCN(Cc4cccnc4)[C@H]3C2)c1 (stereo partly specified) | 28.3
33 | CN(C)C[C@@H]1C[C@@H]2CN(C(=O)Cc3cccs3)CC[C@@H]2N1C | 6.42
34 | CS(=O)(=O)NC[C@]12COC[C@H]1CN(C(=O)C1CC=CC1)C2 | -44.5
35 | O=C(N[C@@H]1CN(c2ncccn2)C[C@@H]2CCCO[C@@H]21)c1cccnc1 | 2.86
36 | CN(Cc1cccs1)C(=O)c1ccc(=O)n(C)c1 | 11.3
37 | CN(C)C(=O)CO[C@H]1CN(Cc2nccs2)[C@@H]2COC[C@H]12 | 9.91
38 | CCn1nc2c(cc1=O)CN(c1ncnc3sccc13)CC2 | 102
39 | CC(C)c1cc(N2CCC(C(C)N3CCCC3)CC2)n2nccc2n1 (stereo unspecified) | 69.4
40 | COCCOCCNc1cncc(Br)c1 | 45.5
41 | CCC1CN(CC(=O)N2CCC2)CCN1CCOC (stereo unspecified) | 28.6
42 | O=C(Cc1cccc(F)c1)N1C[C@H]2CN(Cc3cccnc3)C[C@H]2C1 | 3.85
43 | COc1nccnc1-c1cc(NC2CCNCC2)nc2[nH]ccc12 | 55.3
44 | COCCN1C(=O)[C@H]2CC[C@@H]1CN(Cc1nnc(C3CC3)o1)C2 | -2.04
45 | COCCOCC(=O)N1C[C@@H]2CC[C@H](Oc3ccccc3)[C@@H]2C1 | 26.3
46 | CC1=N[C@@]2(CC[C@@H]3CN(C(=O)NC(C)C)C[C@@H]32)C(=O)N1CC1CC1 | 11.1

Row | SMILES | Percent Effect [%]
47 | CC(NC(=O)c1coc(COc2cccc(F)c2)n1)c1nnc(N)s1 (stereo unspecified) | 54
48 | COCCN1CCN(C(=O)c2ccc(COC)o2)[C@H]2CS(=O)(=O)C[C@H]21 | 21.3
49 | COc1ccc(C2CC(=O)Nc3nc(N4CCOCC4)sc32)cc1 (stereo unspecified) | 105
50 | COCCn1cc(NCc2cn(C)nc2-c2ccncc2)cn1 | 51.8
51 | CN(Cc1cccnc1)c1nccc(N2CCN[C@H]3CS(=O)(=O)C[C@H]32)n1 | 12.9
52 | COc1ccccc1S(=O)(=O)N1CCN(C)[C@@H]2CS(=O)(=O)C[C@@H]21 | -6.67
53 | O=C(c1ccc[nH]1)N1C[C@H]2CC[C@@H]1CN(c1ncccn1)C2 | 21.7
54 | CCS(=O)(=O)N1CCC2(CC1)CC[C@@]1(C(=O)NC)CN(C(C)=O)C[C@@H]21 | 19.7
55 | CCc1ncc2c(n1)CN(Cc1nnc(Cc3ccccc3)o1)CC2 | 31.2
56 | CN(Cc1ccco1)C(=O)c1ccc(=O)n(C)c1 | 14.9
57 | O=C(Nc1cccn(CC(F)(F)F)c1=O)c1ccncc1F | 17.1
58 | Cc1csc(CNc2cccc(OCCN3CCCC3)c2)n1 | 23.2
59 | c1cncc(N2CCCC3(CCN(CCN4CCCC4)CC3)C2)c1 | 15.3
60 | CC(C)Nc1nc(N2CCCC2)nc2c1CN(C)CC2 | 5.56
61 | O=C1NCCN1C1CCN(Cc2coc(-c3ccc(F)cc3)n2)CC1 | 9.82
62 | CCOc1ccc2nc(CN3CCC(CN)C3)ccc2c1 (stereo unspecified) | 52.2
63 | CC(C)=CCN1CCN(Cc2nccn2C)[C@H]2CS(=O)(=O)C[C@H]21 | 11.2
64 | Cc1cc(CC(C)Nc2nc(-c3cccnc3)nc3c2CNC3)[nH]n1 (stereo unspecified) | 22.9
65 | Cn1cc(CN2CC[C@@H]3[C@H]2CCC(=O)N3c2ccccc2)cn1 | 5.56
66 | CCCc1nc(CN2CCOC(CNc3cccnn3)C2)cs1 (stereo unspecified) | 69
67 | CC(C)N1c2sc(-c3ccsc3)nc2CC1C(=O)NC1CC1 (stereo unspecified) | 30
68 | CN(Cc1ccc2c(c1)OCO2)C(=O)c1ccc(=O)n(C)c1 | 5.33
69 | Cc1noc(C(C)Nc2ccc3oc(C(C)C)nc3c2)n1 (stereo unspecified) | 106

Row | SMILES | Percent Effect [%]
70 | CCCn1nc2c(cc1=O)CN(Cc1nc(C)c3ccccc3n1)CC2 | 27.1
71 | CCOc1ccc2nc(CN3CCC(CNC(C)=O)C3)ccc2c1 (stereo unspecified) | 37.3
72 | O=C1CCC(C(=O)Nc2ccc(=O)n(Cc3ccccc3Cl)c2)N1 (stereo unspecified) | 20.5
73 | CCN(Cc1ccc2cccc(O)c2n1)CC1CCCO1 (stereo unspecified) | 74
74 | CN(C)CC(=O)N1CCCC1c1ccccn1 (stereo unspecified) | 8.63
75 | c1cncc(NCCNC2CSCCSC2)c1 | 74.3
76 | Cn1nc2c(cc1=O)CN(Cc1coc(-c3cccs3)n1)CC2 | 97.6
77 | CN(C(=O)CN1CCc2nn(C)c(=O)cc2C1)c1nccs1 | 65.9
78 | CCOc1ccc(CN2CCN(CCOC)[C@@H]3CS(=O)(=O)C[C@@H]32)cc1 | 25
79 | CC(C)CS(=O)(=O)N1C[C@H]2C[C@H](C(=O)N3CCOCC3)[C@@H](C1)O2 | 1.89
80 | Cc1ccc(CN2CC[C@@H]3OCCN(S(C)(=O)=O)[C@H]3CC2)s1 | 7.55
81 | CN1CC[C@@H]2[C@@H](CO[C@H]2CNC(=O)c2nccn2C)C1 | 16
82 | CCCc1ccc(CN2CCN(C(=O)NCC)[C@H]3CS(=O)(=O)C[C@H]32)o1 | 13.2
83 | c1ccc(O[C@H]2C[C@@H]3CN(Cc4cnccn4)C[C@@H]3C2)cc1 | 15.9
84 | CC(C)NC(=O)c1nc2c(s1)CCCN2Cc1ccccc1 | 38.5
85 | Fc1cnc(N2CCC3(CC2)CC(OCc2cccnc2)CO3)nc1 (stereo unspecified) | 8.77
86 | Cc1ncc(CN(C)C2CCCN(c3cccnn3)C2)s1 (stereo unspecified) | 6.74
87 | Cc1nc(N2CCCC2)nc2c1CCN(C(=O)C1CCCC1)CC2 | 23.3
88 | CS(=O)(=O)N1C[C@@H]2CC[C@H](C1)N(C(=O)Cn1ccc3ccccc31)C2 | 11.6
89 | CCCN(C(=O)c1ccc(-n2ccnn2)cc1)c1cccnc1 | 11.1
90 | Cc1ccc(S(=O)(=O)Nc2ccc(-n3nnn(C)c3=O)cc2)cc1 | 12.2
91 | Cc1cc(C)n(C2CN(CC(=O)N(C)Cc3ccsc3)C2)n1 | 43.8
92 | c1cc2nccc(CC3CCCN(Cc4c[nH]cn4)CC3)c2cn1 (stereo unspecified) | 24.7

Row | SMILES | Percent Effect [%]
93 | Cc1ccc(N2CC[C@@H]3O[C@@H](COCc4cccnc4)CC[C@@H]32)nn1 | 13.2
94 | COCc1nc2cc3c(cc2c(=O)o1)OCCCO3 | 15.7
95 | O=C1CC[C@H]2[C@H](CCN2C(=O)C2CCOCC2)N1Cc1ccncc1 | 17.5
96 | COc1cccc(CN2CCN(CC(C)C)C(=O)C2C)c1O (stereo unspecified) | 98.9
97 | O=C1C[C@H]2CC[C@@H](CN1)N2C(=O)CCc1ccccc1 | 8.39
98 | Cc1ccc(-n2cc(CN3CCN(C)[C@@H]4CS(=O)(=O)C[C@@H]43)cn2)cc1 | 11.4
99 | O=C(c1cocn1)N1C[C@@H]2CN(CC3CC3)CCO[C@@H]2C1 | 7.56
100 | Cn1ccnc1CN1CCCC(Cc2ccnc3ccncc23)CC1 (stereo unspecified) | 43.3
101 | CC(Nc1nc(-c2ccccc2)nc2c1CCNCC2)c1nccs1 (stereo unspecified) | 19.7
102 | CCCS(=O)(=O)N1CCO[C@H]2[C@@H](Oc3cccnc3)CC[C@@H]21 | 16.4
103 | CCn1nc2c(cc1=O)CN(Cc1nc(CCOC)no1)CC2 | 23.4
104 | O=C(c1ccoc1)N1CC[C@H]2OCC[C@@]2(COc2ncccc2F)C1 | 24.5
105 | O[C@@H]1C[C@@](CNCc2ccccn2)(COc2cccnc2)C[C@@H]1O | 12.2
106 | COc1ccccc1C1(CNCc2cccc(C#N)c2)CCOCC1 | 49.5
107 | CNC(=O)CN1CCO[C@H]2CN(CC3CCOCC3)C[C@H]21 | 32
108 | Cc1nccn1CCCn1cncc1-c1ccc2c(c1)CC(C)N2C (stereo unspecified) | 65.8
109 | COc1ccc(C2CC(=O)NCc3nc(N(C)C)sc32)c(O)c1 (stereo unspecified) | 10.8
110 | Cc1cccc(CO[C@@H]2C[C@H]3CN(C(=O)c4cnccn4)CCN3C2)n1 | 12.3
111 | O=C(c1cscn1)N1CCO[C@H]2[C@@H](Oc3ccccn3)CC[C@@H]21 | 7
